“And” between values parts separate entries of the source, which are not always exact repeats. Equal values may be shown once. Hit rate of the full screen: of about 16,000 compounds, about 5,700 (36%) were called active. Another 24% or so got no clear call; they are omitted. The call rests on the fitted dose curve; in most records, active means well fitted curve in the direction sought with a large enough effect; inconclusive means small, poorly fitted or top-dose-only effect, or effect the other way; inactive means no such curve, though single readings can be large or run the other way. The list shows a part of the results. Some compounds were tested as several samples or in several runs, with calls that do not always agree.
What follows are compounds tested against Cytochrome P450 1A2 (Homo sapiens) (UniProt P05177) (assay: Cytochrome panel assay with activity outcomes). Settings: recombinant CYP, pro-luciferin dealkylation, luminescence, p450-cyp1a2; series mostly up to 57.1 µM.
On the % scale 0 is the no-effect control and ±100 the full control effect.

Cytochrome P450 1A2 (Homo sapiens), sequence (P05177 whole entry, looked up): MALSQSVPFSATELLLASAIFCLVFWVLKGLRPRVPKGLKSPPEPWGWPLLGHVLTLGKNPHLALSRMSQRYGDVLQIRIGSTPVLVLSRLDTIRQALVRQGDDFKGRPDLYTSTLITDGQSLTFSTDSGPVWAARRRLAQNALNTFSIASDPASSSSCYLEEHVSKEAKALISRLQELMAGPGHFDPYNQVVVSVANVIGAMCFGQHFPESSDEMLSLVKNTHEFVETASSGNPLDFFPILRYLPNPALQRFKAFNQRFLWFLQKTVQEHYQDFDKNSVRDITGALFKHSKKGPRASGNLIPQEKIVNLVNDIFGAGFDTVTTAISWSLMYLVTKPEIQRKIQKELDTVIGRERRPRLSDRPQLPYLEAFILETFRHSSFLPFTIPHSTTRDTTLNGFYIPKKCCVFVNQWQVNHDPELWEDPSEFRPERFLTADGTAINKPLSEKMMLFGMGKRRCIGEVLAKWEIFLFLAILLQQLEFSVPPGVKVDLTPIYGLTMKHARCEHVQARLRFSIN

| SMILES | activity, negative = inhibition | AC50 |
| --- | --- | --- |
| Cn1cccc1C(=O)N1CCC2(CCN(C(=O)Nc3cccc(F)c3)CC2)CC1 |  | inactive |
| Nc1nc(=S)[nH]c2c1C1(CCCC1)Cc1ccccc1-2 |  | 891 nM (active) |
| Cc1ccc(S(=O)(=O)N(CC(=O)N2CCN(c3ccc(F)cc3)CC2)C2CCCCC2)cc1 |  | inactive |
| CCn1nnnc1SCC(=O)c1ccc2c(c1)OCCO2 |  | 8910 nM (active) |
| C[C@H](N=C(NC#N)Nc1ccncc1)C(C)(C)C |  | inactive and 15.8 µM (active) |
| CC(C)OCCCN1C(=O)c2ccccc2C1C(=O)NC1CCCCC1 (stereo not given) |  | inactive |
| COc1ccccc1-c1cc(NCc2cccnc2)ncn1 |  | 316 nM (active) |
| CCCCNC(=O)NS(=O)(=O)c1ccc(C)cc1 | -9.95% [at 25.6 µM] (inactive) |  |
| C[C@@]1(C(NC(=O)c2cccs2)c2ccc(-c3ccccc3)cc2)C[C@H]1C1CCCCC1 (stereo not given in full) |  | inactive |
| O=C(Nc1ccc(Cl)c(C(F)(F)F)c1)C1CCCN(S(=O)(=O)c2cnc[nH]2)C1 (stereo not given) |  | 15800 nM (active) |
| c1ccc2cc(NCNc3ccc4ccccc4c3)ccc2c1 |  | 631 nM (active) |
| O=C(Cc1ccccc1)N/N=C\c1ccc(Br)o1 |  | 4470 nM (active) |
| CS(=O)(=O)Nc1cccc(-c2nc(Nc3ccc(F)cc3)c3ccccc3n2)c1 |  | 794 nM (active) |
| CC(C)NC(=O)N1CCCC2(CCN(C(=O)c3csnn3)CC2)C1 |  | inactive |
| CC(=O)Nc1ccc2c(c1)OCCO2 |  | 10000 nM (active) |
| CCCCS(=O)(=O)NC1=NCN(Cc2ccco2)CN1 |  | inactive |
| Cc1c(NC(=O)Nc2c(Cl)cccc2Cl)c(=O)n(-c2ccccc2)n1C | -6.85% [at 11.4 µM] (inactive) |  |
| CC(C)N(Cc1ccccc1)S(=O)(=O)c1n[nH]c(C(C)(C)C)n1 | 2.16% [at 11.4 µM] (inactive) |  |
| CCS(=O)(=O)N1CCC(C(=O)NCCCOC)CC1 |  | inactive |
| COc1ccccc1CNc1ncncc1-c1cccc(C#N)c1 |  | 10000 nM (active) |
| CCC(=O)Nc1ncnc2ncn(C(=O)CC)c12 | -5.19% [at 11.4 µM] (inactive) |  |
| CCOC(=O)c1cnn(CCOC(=O)C(C)(C)C)c1NC(=O)C(C)(C)C |  | inactive |
| Cn1c(=S)c2[nH]c(SCCN3CCCC3)nc2n(C)c1=O | -29.7% [at 2.29 µM] (inactive) |  |
| NCCSc1nc2ccccc2s1 |  | 316 nM (active) |

| SMILES | activity, negative = inhibition | AC50 |
| --- | --- | --- |
| COc1ccc(Oc2ncc3nc(CCc4ccccc4)c(=O)n(C4CC4)c3n2)cc1 |  | 12600 nM (active) |
| COc1ccc(-c2nsc3c(N4CCCCC4)ncnc23)cc1 |  | 2820 nM (active) |
| O=C1CCCc2ccccc2N1Cc1ccccc1Cl |  | 14100 nM (active) |
| C=C(C)COc1ccc2c(c1)CCC1C2CC[C@]2(C)C(=O)/C(=N/O)CC12 (stereo not given in full) | -13.8% [at 11.4 µM] (inactive) |  |
| CC(=O)Nc1ccc(Nc2ncnc3c2cnn3-c2ccccc2)cc1 |  | inactive |
| CCC(=O)Nc1cccc(-c2nnc(-c3cccc(NC(=O)CC)c3)o2)c1 |  | inactive |
| Cc1cnc(CNc2ncncc2-c2cccc(C#N)c2)cn1 |  | 12600 nM (active) |
| Cc1cccc(NC(=O)c2onc3c2CCCC3)c1C |  | 2240 nM (active) |
| O=C(CSc1ccc(Cl)cc1)Nc1cccc(-c2nc3ncccc3o2)c1 |  | 8910 nM (active) |
| CCN1C(=O)N[C@@H](c2ccccc2)C1=O |  | inactive |
| COc1cccc(CC(C(=O)Nc2cc(C)ccc2C)c2nn[nH]n2)c1OC (stereo not given) |  | 3160 nM (active) |
| O=C(NNS(=O)(=O)c1cc(Cl)cc(Cl)c1)c1sccc1-n1cccc1 |  | 2000 nM (active) |
| CCOC(=O)c1c(-c2ccccc2)nc2ccc(Cl)cn12 |  | 2510 nM (active) |
| CNC(=O)c1c(I)c(C(=O)NCC(=O)Nc2c(I)c(C(=O)O)c(I)c(C(=O)NCCO)c2I)c(I)c(N(C)C(C)=O)c1I | -10% [at 25.6 µM] (inactive) |  |
| CC(C)OC(=O)C1=C2SCC(=O)N2C(N)=C(C#N)C1 |  | 1260 nM (active) |
| CC1(C)Cc2c(sc3nc(-c4ccccc4)n(N)c(=O)c23)CO1 |  | 7080 nM (active) |
| COC(=O)CNC(=O)/C=C/c1ccc(OC)cc1 |  | 12600 nM (active) |
| COc1cccc(-c2nc(NCc3cccs3)c3ccccc3n2)c1 |  | 316 nM (active) |
| CCOC(=O)c1cc2c(C(F)(F)F)cc(-c3ccccc3)nc2o1 |  | 3550 nM (active) |
| CCOC(=O)c1sc(=N)n(-c2ccc(OC)cc2)c1C |  | 1260 nM (active) |
| COC(=O)[C@@]1(Cc2ccc(F)cc2)[C@H]2c3cc(C(=O)N(C)C)n(CCCNc4ccc(C(F)(F)F)cc4Cl)c3C[C@H]2CN1C(=O)c1ccccc1 |  | inactive |
| COC(=O)c1cc(=O)n(C2CC2)c(=NC2CC2)s1 |  | 2000 nM (active) |
| CCN(CC)CC#CCOC(=O)[C@@](O)(c1ccccc1)C1CCCCC1 |  | 3980 nM (active) |
| Cc1ccc(Oc2ccccc2/C=C2\SC(=O)N(C)C2=O)cc1 |  | 3160 nM (active) |

| SMILES | activity, negative = inhibition | AC50 |
| --- | --- | --- |
| CCNc1ncc2ncc(=O)n(C[C@H]3CCCO3)c2n1 |  | 10000 nM (active) |
| COc1ccc(CNc2ncncc2-c2ccc(C(=O)N(C)C)cc2)c(OC)c1 |  | 15800 nM (active) |
| COC(=O)N1CCC2(CC1)CN(C(c1ccccc1)c1ccccc1)C2 |  | inactive |
| CCN1C(=O)[C@@H]2[C@H]3C(=CC[C@H]2C1=O)C(=O)[C@H]1OC1[C@H]3O (stereo not given in full) | -3.23% [at 11.4 µM] (inactive) |  |
| CCN(CC)S(=O)(=O)c1ccc2c3c(cccc13)C(=O)S2 |  | 1260 nM (active) |
| O=C1O[C@H](CN2CCOCC2)CN1/N=C\c1ccc([N+](=O)[O-])o1 |  | inactive |
| COc1cccc2c1OC1(C)CC2/C(=C(\C)O)C(=O)N1 (stereo not given) |  | inactive |
| COc1ncc2nc(-c3cc(F)cc(F)c3)c(=O)n(C3CC3)c2n1 |  | 1580 nM (active) |
| CCN1C(=O)[C@H]2[C@H]3[C@H](O)[C@H](O)C/C(=N/O[C@@H](C)c4cn([C@H](CO)Cc5ccccc5)nn4)[C@@H]3CC[C@@H]2C1=O | -6.67% [at 11.4 µM] (inactive) and -6.23% [at 11.4 µM] (inactive) |  |
| CC(C)(C)C(=O)[C@H]([C@@H](c1ccccc1)N1CCOCC1)N1CCOCC1 | -6.91% [at 11.4 µM] (inactive) |  |
| COc1ccc(NC(=O)CC2C(=O)N(c3cccc(OC)c3)C(=O)N2C2CCCCC2)cc1 (stereo not given) |  | inactive |
| Cc1cc(C)c(S(=O)(=O)N2CCN(c3ccc([N+](=O)[O-])c(NCc4ccco4)c3)CC2)c(C)c1 |  | inactive |
| Cn1c(O)c(C(C#N)=C2N=c3ccccc3=N2)c2ccccc21 |  | 1580 nM (active) |
| O=S(=O)(c1cccc2c(I)cccc12)N1CCCNCC1 |  | 10000 nM (active) |
| CN(C)c1ccc(-c2nccc(NCc3cccs3)n2)cc1 |  | 398 nM (active) |
| Cc1cc(N=Cc2c(CO)cnc(C)c2O)c(N=Cc2c(CO)cnc(C)c2O)cc1C.[Zn] | -10.4% [at 2.29 µM] (inactive) |  |
| C[C@H]1COC(=O)[C@H]2CCCN2C(=O)[C@@H](C)COC(=O)[C@H](Cc2ccccc2)NC1=O | -1.22% [at 11.4 µM] (inactive) |  |
| O=S(=O)(c1ccccc1)N1CCC2(CC1)CN(C(c1ccccc1)c1ccccc1)C2 |  | inactive |
| CN(CCOc1ccc(C[C@H](Nc2ccccc2C(=O)c2ccccc2)C(=O)O)cc1)c1ccccn1 |  | inactive |
| COc1ccc(-c2ccc3c(n2)CCCN3C[C@H](O)CN2CCCc3nc(C)c(C)cc32)cc1 | -2.83% [at 11.4 µM] (inactive) |  |
| Cc1noc(C)c1C(=O)N1CCC[C@@]2(CCN(Cc3ccccc3)C2)C1 |  | inactive |
| Cc1sc2ccccc2[n+]1CCC(C)S(=O)(=O)[O-] (stereo not given) |  | inactive |
| CC(=O)c1cccc(NC(=O)c2csc(-n3nc(C)cc3C(F)(F)F)n2)c1 |  | 3160 nM (active) |
| N[C@@H](Cc1ccccc1)C(=O)O | -14% [at 11.4 µM] (inactive) |  |

| SMILES | activity, negative = inhibition | AC50 |
| --- | --- | --- |
| O=C(N/N=C/c1c(Nc2cccc(C(F)(F)F)c2)nc2ccccn2c1=O)c1ccccc1 |  | 2820 nM (active) |
| O=C(OCCCN1CCCCC1)c1ccc(O)cc1 | -21.1% [at 11.4 µM] (inactive) |  |
| CSc1ncnc2c1ncn2[C@@H]1O[C@@H](CO)[C@H](O)O[C@@H]1O | -5.22% [at 2.29 µM] (inactive) |  |
| CCN1CCN(C(=O)N[C@H](C(=O)N[C@@H]2C(=O)N3[C@@H]2SC(C)(C)[C@@H]3C(=O)O)c2ccccc2)C(=O)C1=O | -2.8% [at 25.6 µM] (inactive) |  |
| Nc1ncnc2c([C@@H]3O[C@@H](CO)[C@H](O)[C@@H]3O)nsc12 | -16.8% [at 2.29 µM] (inactive) |  |
| Cn1c(=O)c(-c2ccc(Cl)cc2)nc2cnc(Oc3ccccc3)nc21 |  | 200 nM (active) |
| O=C(NNC(=O)C1CCCCC1)c1cnccn1 |  | inactive |
| Cc1cc(C)n2c(SCC(=O)N(C)C3CCS(=O)(=O)C3)nnc2n1 (stereo not given) |  | inactive |
| O=C(c1ccc2c(=O)n(CC3CCCO3)c(=S)[nH]c2c1)N1CCN(c2ccccc2)CC1 (stereo not given) |  | inactive |
| Cc1cccc(NC(=S)N/N=C/c2ccc([N+](=O)[O-])s2)c1 |  | 1410 nM (active) |
| COc1cc(N)c(Cl)cc1C(=O)OCCCN1CCCCC1 |  | inactive |
| CC(=O)Nc1c(C(=O)N2CCOCC2)cnn1-c1ccc(C)c(C)c1 |  | inactive |
| C/C(CC(=O)NC1CCCC1)=N\NC(=O)Cc1cccs1 |  | inactive |
| O=c1cnc2cnc(Nc3ccccc3)nc2n1C[C@H]1CCCO1 |  | 794 nM (active) |
| Nc1ncnc2c1ncn2[C@@H]1CCCO1 |  | inactive |
| CC(Oc1ccccc1)c1ccnn1S(=O)(=O)c1ccccc1 (stereo not given) |  | 25100 nM (active) |
| O=C(CCNC(=O)c1ccccc1)OCN1C(=O)c2ccccc2C1=O |  | 2240 nM (active) |
| CCCCOc1cc(C(=O)NCCN(CC)CC)c2ccccc2n1 |  | 5010 nM (active) |
| O=C(C1CCCCC1)N1CC(=O)N2CCc3ccccc3[C@@H]2C1 |  | 10000 nM (active) |
| C=C1c2cccc(O)c2C(O)=C2C(=O)[C@@]3(O)C(O)=C(C(N)=O)C(=O)[C@@H](N(C)C)[C@@H]3[C@@H](O)[C@H]12 |  | inactive |
| CCOc1cc2[nH]c(=O)n(CCCC(=O)NCc3ccc(OC)cc3)c(=O)c2cc1OCC |  | inactive |
| O=C(c1cccc(F)c1)N1CCC2(CCN(Cc3ccccc3)CC2)CC1 |  | inactive |
| O=C(Nc1ccccc1)N1CC[C@@]2(CCCN(C(=O)c3cnccn3)C2)C1 |  | inactive |
